The record followed here is paper PMC7862700, “An all-to-all approach to the identification of sequence-specific readers for epigenetic DNA modifications on cytosine”.

Common to all, as to test: DAPPL (digital affinity profiling via proximity ligation, sequencing); 10 mM Tris-HCl pH 7.5, 50 mM NaCl, 1 mM DTT, 4% glycerol, room temperature, 30 min; GST-TFs on glutathione beads, 16-mer random dsDNA library, 0.1% formaldehyde crosslink after washing; high values mean tight binding
For test [1], the target named is T1, FLI1 (Homo sapiens, UniProt Q01543 1-452).
T1 sequence: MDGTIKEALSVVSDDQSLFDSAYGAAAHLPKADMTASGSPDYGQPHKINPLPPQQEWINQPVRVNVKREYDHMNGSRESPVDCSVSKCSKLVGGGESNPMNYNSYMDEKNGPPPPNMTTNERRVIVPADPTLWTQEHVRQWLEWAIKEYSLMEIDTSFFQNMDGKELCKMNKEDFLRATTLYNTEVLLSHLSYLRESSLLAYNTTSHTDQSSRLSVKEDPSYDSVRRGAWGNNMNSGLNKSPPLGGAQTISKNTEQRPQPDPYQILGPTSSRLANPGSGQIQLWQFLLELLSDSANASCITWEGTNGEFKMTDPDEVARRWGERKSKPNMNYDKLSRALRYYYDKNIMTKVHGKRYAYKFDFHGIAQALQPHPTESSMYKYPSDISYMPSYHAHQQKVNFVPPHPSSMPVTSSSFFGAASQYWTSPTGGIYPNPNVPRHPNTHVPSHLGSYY
To be noted: protein: recombinant; tags: N-terminal GST; dsDNA, one strand shown. In a few lines: (§1)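 Beads coated with glutathione captured GST-fused human transcription factors that had been expressed in yeast, and the factors were then given DNA barcodes and pooled with a tag-only sample. The pools were incubated with 200 nmole of a random double-stranded 16-mer DNA library in Tris/NaCl/DTT/glycerol buffer for 30 min at room temperature, washed, crosslinked with 0.1% formaldehyde and proximity-ligated with BsaI/T4 ligase at 37 °C for 1 h. PCR amplification and Illumina NextSeq500 sequencing came last. Binding signal is each hexamer's read frequency for a factor divided by its frequency for the tag-only sample.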

The target in test [2] is T2, ELK1 (Homo sapiens, UniProt P19419 1-428).
T2 sequence: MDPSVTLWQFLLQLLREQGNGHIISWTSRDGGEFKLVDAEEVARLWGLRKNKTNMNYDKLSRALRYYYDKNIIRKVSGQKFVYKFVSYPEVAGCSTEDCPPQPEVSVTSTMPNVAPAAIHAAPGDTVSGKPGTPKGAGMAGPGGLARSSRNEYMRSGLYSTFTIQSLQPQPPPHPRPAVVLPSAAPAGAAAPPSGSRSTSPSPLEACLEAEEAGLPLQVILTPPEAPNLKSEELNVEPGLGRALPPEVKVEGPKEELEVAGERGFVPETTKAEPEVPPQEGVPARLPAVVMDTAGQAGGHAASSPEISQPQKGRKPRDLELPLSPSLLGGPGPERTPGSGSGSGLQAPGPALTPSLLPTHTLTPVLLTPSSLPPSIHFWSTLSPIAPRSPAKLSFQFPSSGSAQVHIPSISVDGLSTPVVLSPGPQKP
The following applies: protein: recombinant; tags: N-terminal GST; dsDNA, one strand shown. A digest of the protocol: as §1

Test [3] addresses T3, GABPA (Homo sapiens, UniProt Q06546 1-454).
T3 sequence: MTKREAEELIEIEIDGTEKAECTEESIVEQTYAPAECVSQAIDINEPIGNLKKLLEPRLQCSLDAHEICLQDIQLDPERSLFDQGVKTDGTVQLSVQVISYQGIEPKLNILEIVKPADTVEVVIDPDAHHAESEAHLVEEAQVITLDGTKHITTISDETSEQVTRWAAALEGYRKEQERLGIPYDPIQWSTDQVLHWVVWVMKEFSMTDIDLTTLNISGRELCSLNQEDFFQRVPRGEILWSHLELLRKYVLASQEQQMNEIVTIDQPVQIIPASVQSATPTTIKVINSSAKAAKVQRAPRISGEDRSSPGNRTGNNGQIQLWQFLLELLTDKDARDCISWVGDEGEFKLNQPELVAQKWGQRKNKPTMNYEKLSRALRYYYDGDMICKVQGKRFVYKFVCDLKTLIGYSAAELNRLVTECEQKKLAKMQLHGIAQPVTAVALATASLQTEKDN
The following applies: protein: recombinant; tags: N-terminal GST; dsDNA, one strand shown. A digest of the protocol: as §1

The target of test [4] is T4, ERG (Homo sapiens, UniProt P11308 1-479).
T4 sequence: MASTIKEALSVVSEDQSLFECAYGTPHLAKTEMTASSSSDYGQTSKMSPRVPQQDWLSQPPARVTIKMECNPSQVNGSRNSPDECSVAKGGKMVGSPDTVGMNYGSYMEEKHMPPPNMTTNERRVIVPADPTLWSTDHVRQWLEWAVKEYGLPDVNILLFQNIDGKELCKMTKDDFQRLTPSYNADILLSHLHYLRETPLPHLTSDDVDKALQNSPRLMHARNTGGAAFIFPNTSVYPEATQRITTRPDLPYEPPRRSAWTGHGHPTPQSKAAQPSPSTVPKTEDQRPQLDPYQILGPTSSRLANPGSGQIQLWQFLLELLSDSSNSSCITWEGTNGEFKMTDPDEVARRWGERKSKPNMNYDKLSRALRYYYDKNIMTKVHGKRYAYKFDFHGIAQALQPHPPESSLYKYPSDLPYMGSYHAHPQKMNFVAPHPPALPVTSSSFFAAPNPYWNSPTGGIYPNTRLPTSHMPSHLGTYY
To be noted: protein: recombinant; tags: N-terminal GST; dsDNA, one strand shown. In a few lines: as §1

In test [5] the target is ELF1 (Homo sapiens, UniProt P32519 1-619). The following applies: protein: recombinant; tags: N-terminal GST; dsDNA, one strand shown. A digest of the protocol:
as §1

The target of test [6] is T5, EHF (Homo sapiens, UniProt Q9NZC4 1-300).
T5 sequence: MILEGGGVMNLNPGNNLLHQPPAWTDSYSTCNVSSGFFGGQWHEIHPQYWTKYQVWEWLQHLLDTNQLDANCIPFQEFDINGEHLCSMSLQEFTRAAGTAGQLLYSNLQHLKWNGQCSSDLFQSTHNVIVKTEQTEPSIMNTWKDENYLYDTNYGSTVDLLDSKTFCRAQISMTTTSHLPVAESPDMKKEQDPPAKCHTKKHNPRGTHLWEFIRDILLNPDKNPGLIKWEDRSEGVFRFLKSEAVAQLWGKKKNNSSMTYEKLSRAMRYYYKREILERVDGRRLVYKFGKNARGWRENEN
The following applies: protein: recombinant; tags: N-terminal GST; dsDNA, one strand shown. In a few lines:
as §1

The target of test [7] is SPIB (Homo sapiens, UniProt Q01892 1-262). To be noted: protein: recombinant; tags: N-terminal GST; dsDNA, one strand shown. A digest of the protocol:
as §1

For test [8], the target named is T6, ELK3 (Homo sapiens, UniProt P41970 1-407).
T6 sequence: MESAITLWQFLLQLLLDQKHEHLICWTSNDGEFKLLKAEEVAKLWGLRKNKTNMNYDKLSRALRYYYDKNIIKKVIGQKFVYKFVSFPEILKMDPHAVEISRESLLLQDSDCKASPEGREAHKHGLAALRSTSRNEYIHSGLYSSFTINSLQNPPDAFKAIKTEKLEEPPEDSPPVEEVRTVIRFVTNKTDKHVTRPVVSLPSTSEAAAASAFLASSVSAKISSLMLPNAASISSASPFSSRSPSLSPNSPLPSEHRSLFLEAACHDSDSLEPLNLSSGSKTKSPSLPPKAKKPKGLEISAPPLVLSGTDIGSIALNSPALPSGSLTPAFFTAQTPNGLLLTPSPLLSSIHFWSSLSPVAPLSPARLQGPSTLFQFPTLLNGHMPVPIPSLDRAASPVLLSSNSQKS
To be noted: protein: recombinant; tags: N-terminal GST; dsDNA, one strand shown. A digest of the protocol: as §1

Test [9] addresses T7, FEV (Homo sapiens, UniProt Q99581 1-238).
T7 sequence: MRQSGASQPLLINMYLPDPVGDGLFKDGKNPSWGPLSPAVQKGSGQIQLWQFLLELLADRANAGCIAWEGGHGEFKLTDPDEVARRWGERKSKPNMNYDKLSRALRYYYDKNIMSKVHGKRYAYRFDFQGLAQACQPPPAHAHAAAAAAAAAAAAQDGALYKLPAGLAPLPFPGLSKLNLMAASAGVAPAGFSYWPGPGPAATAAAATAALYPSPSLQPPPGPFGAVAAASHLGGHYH
To be noted: protein: recombinant; tags: N-terminal GST; dsDNA, one strand shown. A digest of the protocol: as §1

In test [10] the target is ETV5 (Homo sapiens, UniProt P41161 1-510). The following applies: protein: recombinant; tags: N-terminal GST; dsDNA, one strand shown. In a few lines:
as §1

The target in test [11] is HSF1 (Homo sapiens, UniProt Q00613 1-529). The following applies: protein: recombinant; tags: N-terminal GST; chain copies: 3; dsDNA, one strand shown. In a few lines:
as §1

The target of test [12] is T8, SPIC (Homo sapiens, UniProt Q8N5J4 1-248).
T8 sequence: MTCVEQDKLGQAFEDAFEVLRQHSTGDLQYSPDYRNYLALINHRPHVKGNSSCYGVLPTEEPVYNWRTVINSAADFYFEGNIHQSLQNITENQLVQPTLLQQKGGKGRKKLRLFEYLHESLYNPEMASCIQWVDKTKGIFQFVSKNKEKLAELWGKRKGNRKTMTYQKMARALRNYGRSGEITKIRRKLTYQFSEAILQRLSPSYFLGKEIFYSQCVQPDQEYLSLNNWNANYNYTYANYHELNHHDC
The following applies: protein: recombinant; tags: N-terminal GST; dsDNA, one strand shown. A digest of the protocol:
as §1

The target of test [13] is ELF4 (Homo sapiens, UniProt Q99607 1-663). The following applies: protein: recombinant; tags: N-terminal GST; dsDNA, one strand shown. In a few lines: as §1
Chain of ELF4 (Q99607 whole entry): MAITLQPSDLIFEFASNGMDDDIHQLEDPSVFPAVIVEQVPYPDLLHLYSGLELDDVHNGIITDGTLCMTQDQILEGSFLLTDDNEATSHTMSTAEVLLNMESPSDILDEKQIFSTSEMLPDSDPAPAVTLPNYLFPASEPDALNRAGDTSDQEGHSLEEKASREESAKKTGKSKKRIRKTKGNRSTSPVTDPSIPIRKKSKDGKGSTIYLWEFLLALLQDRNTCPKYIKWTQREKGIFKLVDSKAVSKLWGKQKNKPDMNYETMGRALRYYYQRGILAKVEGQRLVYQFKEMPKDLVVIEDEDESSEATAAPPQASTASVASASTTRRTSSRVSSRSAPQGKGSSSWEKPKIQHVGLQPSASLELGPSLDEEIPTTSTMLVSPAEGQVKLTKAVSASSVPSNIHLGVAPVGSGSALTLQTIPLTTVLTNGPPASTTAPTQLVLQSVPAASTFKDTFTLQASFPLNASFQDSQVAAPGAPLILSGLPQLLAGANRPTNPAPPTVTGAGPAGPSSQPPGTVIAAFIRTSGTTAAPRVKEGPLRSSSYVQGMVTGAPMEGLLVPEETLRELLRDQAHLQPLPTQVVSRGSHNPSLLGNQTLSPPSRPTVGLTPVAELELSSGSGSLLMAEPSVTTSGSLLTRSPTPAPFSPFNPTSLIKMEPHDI
For test [14], the target named is T9, ELK4 (Homo sapiens, UniProt P28324-2 1-405).
T9 sequence: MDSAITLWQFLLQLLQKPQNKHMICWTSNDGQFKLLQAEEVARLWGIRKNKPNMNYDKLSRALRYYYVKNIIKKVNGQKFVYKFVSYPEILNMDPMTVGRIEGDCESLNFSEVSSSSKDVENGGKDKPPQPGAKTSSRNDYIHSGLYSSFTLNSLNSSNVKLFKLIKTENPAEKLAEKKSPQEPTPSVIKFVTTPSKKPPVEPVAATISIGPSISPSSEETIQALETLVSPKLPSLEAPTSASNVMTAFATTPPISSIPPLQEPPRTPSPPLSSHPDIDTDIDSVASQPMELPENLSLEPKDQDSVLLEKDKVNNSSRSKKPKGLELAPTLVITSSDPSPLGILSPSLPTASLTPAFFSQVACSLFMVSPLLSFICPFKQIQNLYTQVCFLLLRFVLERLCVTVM
To be noted: protein: recombinant; tags: N-terminal GST; dsDNA, one strand shown. In a few lines: as §1

The target of test [15] is T10, ELF3 (Homo sapiens, UniProt P78545 1-371).
T10 sequence: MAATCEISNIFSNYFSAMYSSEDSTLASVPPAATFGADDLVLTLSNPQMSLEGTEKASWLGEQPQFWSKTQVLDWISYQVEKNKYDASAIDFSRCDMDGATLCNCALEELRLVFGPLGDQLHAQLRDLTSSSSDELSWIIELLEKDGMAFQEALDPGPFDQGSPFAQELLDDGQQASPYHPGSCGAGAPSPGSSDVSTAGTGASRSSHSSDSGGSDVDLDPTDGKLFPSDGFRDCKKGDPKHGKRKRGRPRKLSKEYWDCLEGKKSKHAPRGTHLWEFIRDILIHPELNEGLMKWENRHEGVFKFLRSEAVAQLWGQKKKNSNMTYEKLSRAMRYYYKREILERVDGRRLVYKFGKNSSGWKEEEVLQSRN
The following applies: protein: recombinant; tags: N-terminal GST; dsDNA, one strand shown. A digest of the protocol:
as §1

Test [16] has as its target CRX (Homo sapiens, UniProt O43186 1-299). The following applies: protein: recombinant; tags: N-terminal GST; dsDNA, one strand shown. A digest of the protocol:
as §1

The target in test [17] is ETV1 (Homo sapiens, UniProt P50549 1-477). To be noted: protein: recombinant; tags: N-terminal GST; dsDNA, one strand shown. In a few lines:
as §1

Chain of SPIB (Q01892 whole entry): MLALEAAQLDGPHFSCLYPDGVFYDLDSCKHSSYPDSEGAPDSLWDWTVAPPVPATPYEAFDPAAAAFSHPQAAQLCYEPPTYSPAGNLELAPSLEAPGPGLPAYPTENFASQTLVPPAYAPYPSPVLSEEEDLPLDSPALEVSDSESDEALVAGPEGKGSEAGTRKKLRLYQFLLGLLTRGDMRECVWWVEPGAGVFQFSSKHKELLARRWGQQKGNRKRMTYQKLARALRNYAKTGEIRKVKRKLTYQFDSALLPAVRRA
Chain of CRX (O43186 whole entry): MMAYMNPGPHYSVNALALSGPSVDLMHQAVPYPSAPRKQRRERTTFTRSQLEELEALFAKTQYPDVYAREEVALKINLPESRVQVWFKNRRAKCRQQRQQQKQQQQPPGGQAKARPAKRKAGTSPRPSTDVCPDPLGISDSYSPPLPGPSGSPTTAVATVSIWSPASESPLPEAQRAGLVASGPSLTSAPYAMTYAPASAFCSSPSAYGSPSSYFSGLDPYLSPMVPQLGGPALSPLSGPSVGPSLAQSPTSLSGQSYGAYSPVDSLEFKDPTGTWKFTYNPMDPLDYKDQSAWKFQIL
Chain of ELF1 (P32519 whole entry): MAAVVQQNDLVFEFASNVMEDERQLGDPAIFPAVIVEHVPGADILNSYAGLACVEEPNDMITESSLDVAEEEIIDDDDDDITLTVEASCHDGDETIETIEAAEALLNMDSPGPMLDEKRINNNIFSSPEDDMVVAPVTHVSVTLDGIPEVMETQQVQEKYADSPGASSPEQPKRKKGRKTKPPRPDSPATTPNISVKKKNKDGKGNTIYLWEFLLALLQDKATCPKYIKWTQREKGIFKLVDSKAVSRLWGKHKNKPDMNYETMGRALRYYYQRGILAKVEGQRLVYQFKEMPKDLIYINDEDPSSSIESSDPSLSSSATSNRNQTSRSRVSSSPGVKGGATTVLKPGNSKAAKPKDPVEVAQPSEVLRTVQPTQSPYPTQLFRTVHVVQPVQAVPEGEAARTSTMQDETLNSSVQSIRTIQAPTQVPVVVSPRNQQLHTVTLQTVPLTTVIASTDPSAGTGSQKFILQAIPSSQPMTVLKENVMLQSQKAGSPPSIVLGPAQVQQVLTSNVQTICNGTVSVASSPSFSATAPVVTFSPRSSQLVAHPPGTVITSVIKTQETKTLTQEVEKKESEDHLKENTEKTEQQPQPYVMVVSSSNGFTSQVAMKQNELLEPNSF
Chain of ETV5 (P41161 whole entry): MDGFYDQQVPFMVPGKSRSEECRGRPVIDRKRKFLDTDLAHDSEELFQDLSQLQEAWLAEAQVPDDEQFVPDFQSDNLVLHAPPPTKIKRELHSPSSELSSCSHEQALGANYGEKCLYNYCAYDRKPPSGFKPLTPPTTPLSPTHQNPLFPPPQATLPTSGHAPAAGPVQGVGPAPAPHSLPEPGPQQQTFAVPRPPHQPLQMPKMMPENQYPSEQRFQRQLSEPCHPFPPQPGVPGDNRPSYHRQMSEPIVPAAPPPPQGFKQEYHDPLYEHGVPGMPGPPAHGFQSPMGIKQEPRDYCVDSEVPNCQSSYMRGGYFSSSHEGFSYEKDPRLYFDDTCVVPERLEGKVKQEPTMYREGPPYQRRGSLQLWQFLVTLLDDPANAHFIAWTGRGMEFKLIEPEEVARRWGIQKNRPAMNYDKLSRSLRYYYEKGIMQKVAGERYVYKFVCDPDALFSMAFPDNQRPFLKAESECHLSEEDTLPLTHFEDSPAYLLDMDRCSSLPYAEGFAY
Chain of HSF1 (Q00613 whole entry): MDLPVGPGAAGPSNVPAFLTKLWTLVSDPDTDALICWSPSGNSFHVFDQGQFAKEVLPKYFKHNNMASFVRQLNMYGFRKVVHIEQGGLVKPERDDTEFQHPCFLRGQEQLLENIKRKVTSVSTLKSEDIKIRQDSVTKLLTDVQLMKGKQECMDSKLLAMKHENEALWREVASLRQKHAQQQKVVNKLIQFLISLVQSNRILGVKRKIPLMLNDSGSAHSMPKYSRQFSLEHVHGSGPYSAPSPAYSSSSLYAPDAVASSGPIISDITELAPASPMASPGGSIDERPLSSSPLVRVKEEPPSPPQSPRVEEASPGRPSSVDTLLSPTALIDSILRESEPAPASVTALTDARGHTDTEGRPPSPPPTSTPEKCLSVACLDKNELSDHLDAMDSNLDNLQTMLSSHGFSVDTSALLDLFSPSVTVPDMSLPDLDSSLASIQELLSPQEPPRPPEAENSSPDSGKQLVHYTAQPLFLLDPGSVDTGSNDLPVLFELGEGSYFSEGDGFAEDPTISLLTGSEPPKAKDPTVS
Chain of ETV1 (P50549 whole entry): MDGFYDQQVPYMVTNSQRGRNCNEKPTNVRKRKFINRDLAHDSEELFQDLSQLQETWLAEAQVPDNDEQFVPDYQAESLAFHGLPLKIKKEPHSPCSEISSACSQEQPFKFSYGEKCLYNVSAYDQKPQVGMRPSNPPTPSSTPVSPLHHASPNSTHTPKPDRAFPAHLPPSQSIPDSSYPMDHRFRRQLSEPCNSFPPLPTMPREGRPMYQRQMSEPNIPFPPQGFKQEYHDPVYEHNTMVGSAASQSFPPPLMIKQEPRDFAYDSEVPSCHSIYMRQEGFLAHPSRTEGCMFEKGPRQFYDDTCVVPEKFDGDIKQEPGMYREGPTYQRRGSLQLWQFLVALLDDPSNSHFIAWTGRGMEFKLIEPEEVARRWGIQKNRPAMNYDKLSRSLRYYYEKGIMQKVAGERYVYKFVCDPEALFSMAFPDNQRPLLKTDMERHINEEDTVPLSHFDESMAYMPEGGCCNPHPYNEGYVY

TGCTTA: the binding signal is 1.04 fold enrichment (6-mer frequency, TF over GST control) in test [1]; 1.06 fold enrichment (6-mer frequency, TF over GST control) in test [2]; 1.21 fold enrichment (6-mer frequency, TF over GST control) in test [3]; 1.15 fold enrichment (6-mer frequency, TF over GST control) in test [4]; 1.13 fold enrichment (6-mer frequency, TF over GST control) in [5]; 1.08 fold enrichment (6-mer frequency, TF over GST control) in test [6]. For the same sequence, the binding signal was 1.06 fold enrichment (6-mer frequency, TF over GST control) in test [7]; 1 fold enrichment (6-mer frequency, TF over GST control) in test [8]; 1.03 fold enrichment (6-mer frequency, TF over GST control) in test [9]; 1.09 fold enrichment (6-mer frequency, TF over GST control) in [10]; 1.33 fold enrichment (6-mer frequency, TF over GST control) in test [11]; 1.32 fold enrichment (6-mer frequency, TF over GST control) in test [12]. The binding signal in test [13] was 1.11 fold enrichment (6-mer frequency, TF over GST control); in [14] it was 1.04 fold enrichment (6-mer frequency, TF over GST control); in [15], 1.09 fold enrichment (6-mer frequency, TF over GST control); in test [16], 1.78 fold enrichment (6-mer frequency, TF over GST control); in test [17], 1.11 fold enrichment (6-mer frequency, TF over GST control).
